The values that follow come from PubChem BioAssay AID1851 (National Center for Advancing Translational Sciences (NCATS), 2009).

Structures are written as SMILES. Several values for one entry are separate records, joined by “and”; a condition that tells them apart may be missing. Equal entries are not always repeated. The campaign covered roughly 16,000 compounds. About 2,600 (16%) were called active. Inconclusive results (about 20%) are left out. The call rests on the fitted dose curve; in most records, active means well fitted curve in the direction sought with a large enough effect; inconclusive means small, poorly fitted or top-dose-only effect, or effect the other way; inactive means no such curve, though single readings can be large or run the other way. Only a sample is shown.
On the % scale 0 is the no-effect control and ±100 the full control effect.

In this test the target is Cytochrome P450 2D6 (Homo sapiens) (UniProt P10635). Description: Cytochrome panel assay with activity outcomes. Particulars: recombinant CYP, pro-luciferin dealkylation, luminescence, p450-cyp2d6; series mostly up to 57.1 µM.
Chain of Cytochrome P450 2D6 (Homo sapiens) (P10635 whole entry, looked up): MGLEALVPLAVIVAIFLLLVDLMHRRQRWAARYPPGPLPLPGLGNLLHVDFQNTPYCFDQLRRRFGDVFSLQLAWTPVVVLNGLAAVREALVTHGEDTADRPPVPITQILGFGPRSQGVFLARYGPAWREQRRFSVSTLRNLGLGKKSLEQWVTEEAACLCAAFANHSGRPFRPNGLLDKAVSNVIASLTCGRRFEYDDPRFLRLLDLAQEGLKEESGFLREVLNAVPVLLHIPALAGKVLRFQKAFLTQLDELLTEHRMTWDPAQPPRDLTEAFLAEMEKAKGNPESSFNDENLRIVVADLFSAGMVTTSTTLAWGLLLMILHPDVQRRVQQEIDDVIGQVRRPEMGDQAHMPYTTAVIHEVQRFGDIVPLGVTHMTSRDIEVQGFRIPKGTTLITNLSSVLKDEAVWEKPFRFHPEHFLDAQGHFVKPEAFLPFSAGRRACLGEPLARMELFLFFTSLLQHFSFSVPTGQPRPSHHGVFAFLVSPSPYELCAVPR
Take `Cn1c(=O)c2c(ncn2CN2CCN(Cn3cnc4c3c(=O)n(C)c(=O)n4C)CC2)n(C)c1=O`: the activity, negative = inhibition was -3.86% [at 11.4 µM] (inactive). With `CCOC(=O)c1nc(N)sc1C(=O)OCC`, the AC50 result is “inactive”. On the same count and under the same terms, under `COc1ccc(CNc2ncnc3ccc(-c4ccccc4OC)cc23)c(OC)c1` stands “inactive”; under `Cc1onc(-c2c(Cl)cccc2Cl)c1C(=O)Nc1ccc2c(c1)OCO2`, 7.08 µM (active); under `COc1cccc(NC(=O)C2c3cc(OC)c(OC)cc3C(=O)N(C)C2c2cccnc2)c1` (stereo not given), “inactive”. On the same count and under the same terms, under `N#Cc1ccc(C(=O)Nc2ccc(N3CCN(C(=O)c4ccco4)CC3)cc2)c(F)c1` stands “inactive”; under `CNc1ncc(C(=O)c2ccccc2)s1`, “inactive”. With `NC(=O)OC[C@H](O)COc1ccc(Cl)cc1`, the AC50 result is “inactive”. Turning to `O=C(CCCn1c(=S)[nH]c2cc3c(cc2c1=O)OCO3)N1CCN(c2ncccn2)CC1`, the half-maximal activity concentration (AC50) was 5.01 µM (active). On to `CCSc1nnc(-c2ccccc2NC(C)=O)c(=O)[nH]1`, for which the AC50 result was “inactive”. As to `Cc1cc(C(=O)O)c(=O)[nH]c1C`, the AC50 entry is “inactive”.

`Cc1sc(NC(=O)C2CCCCC2C(=O)O)c(C(N)=O)c1C` (stereo not given): the AC50 result is “inactive”.

As for `CCC(C)NC(=O)C1CC(c2ccc(OC)cc2)=NO1` (stereo not given), the AC50 result was “inactive”. The same measure, in the same setting: under `Cc1ccc(SCC(=O)Nc2cccc(NC(=O)c3ccco3)c2)cc1` stands 20 µM (active); under `N#Cc1cccc(-c2nc3cnc(N4CCOCC4)nc3n(C[C@H]3CCCO3)c2=O)c1`, “inactive”; under `CN(C)c1ccc(-c2cncnc2N(C)Cc2ccco2)cc1`, 12.6 µM (active). Same read-out and setting: under `COc1ccc(-n2ncc3c(NCC4CCCO4)ncnc32)cc1` (stereo not given) stands “inactive”.

As for `CCCCCCCCCCCCCCCC(=O)NC(C)C`, the AC50 result was “inactive”. The same measure, in the same setting: to `Cc1[nH]c2ccccc2c1CCNC(=O)c1ccc2c(c1[N+](=O)[O-])C(=O)c1ccccc1C2=O` belongs 1.12 µM (active); to `CC(=O)N(NC(=O)c1ccccc1Cl)C1CC(=O)N(c2ccc(C)cc2)C1=O` (stereo not given), “inactive”. On the same count and under the same terms, to `c1ccc(CCNc2nnnn2-c2ccccc2)cc1` belongs “inactive”; to `CNc1ccnc(-c2c(C)noc2C)n1`, “inactive”. The same measure, in the same setting: under `COc1ccc(N(C)C(=O)c2ccc3nc(-c4ccccc4)c(-c4ccccc4)nc3c2)cc1` stands “inactive”; under `C[C@@]12CC3CC(N)(C1)C[C@@](C)(C3)C2`, “inactive”. Consider `COc1cc(Cn2cnnn2)ccc1O`, for which the AC50 result is “inactive”. On the same count and under the same terms, to `CCC[C@@H]1C[C@@]1(CCC)C(NC(=O)c1ccco1)c1ccc(Cl)cc1` (stereo not given in full) belongs 3.98 µM (active); to `CN1CCc2cccc3c2[C@H]1Cc1ccc(O)c(O)c1-3`, 12.6 µM (active); to `N#CC1=C(N)OC2=C(C(=O)CCC2)C12CCC1(CC2)OCCO1`, “inactive”. Same read-out and setting: to `CS(=O)(=O)Nc1ccc(S(=O)(=O)N2CCOCC2)cc1` belongs “inactive”. For `CCCCOC1(c2ccccc2)OC(=O)c2ccccc21` (stereo not given), the AC50 result is “inactive”. Same read-out and setting: to `Cc1ccc(S(=O)(=O)CC#CCOC(=O)c2ccc([N+](=O)[O-])cc2)cc1` belongs 12.6 µM (active); to `COC(=O)c1ccc(NC(=O)C2CCCCC2C(=O)O)cc1` (stereo not given), “inactive”. Consider `Nc1ccc(N(c2ccccc2)c2ccc(N)cc2)cc1`, for which the AC50 is 14.1 µM (active). On the same count and under the same terms, under `N#Cc1c(-c2ccccc2)nc(-c2ccccc2)[nH]c1=O` stands “inactive”. With `CCc1ccc(N(C(=O)c2csnn2)C(C(=O)NC(C)(C)C)c2ccncc2)cc1` (stereo not given), the AC50 result was “inactive”. Turning to `COc1ccccc1-c1nnc(NC(C)=O)s1`, the AC50 result was “inactive”. Turning to `S=C(NCc1ccccn1)Nc1cccc(Cl)c1`, the AC50 result was “inactive”.

`CN1C(=O)C(CC(N)=O)N(NC(=O)c2ccc(Cl)cc2)C1=S` (stereo not given): the AC50 entry was “inactive”. `CCC(=O)Nc1ccc(NC(=O)CSc2nnnn2-c2cccnc2)cc1C`: the AC50 result is “inactive”.

As for `CC(C)(C[C@@]1(C)NC(=O)NC1=O)OCc1ccccc1`, the activity, negative = inhibition is 1.81% [at 11.4 µM] (inactive).

`CC1(C)S[C@@H]2[C@H](NC(=O)[C@@H](N)c3ccc(O)cc3)C(=O)N2[C@H]1C(=O)O`: the activity, negative = inhibition is 3.49% [at 25.6 µM] (inactive).

For `Cc1cc2ccc(OC(=O)c3ccc(N=C(N)N)cc3)cc2oc1=O`, the activity, negative = inhibition was -7.56% [at 11.4 µM] (inactive). On to `O=C(O)CC1(CC(=O)O)Nc2ccccc2SC1=O`, for which the activity, negative = inhibition is 8.66% [at 11.4 µM] (inactive).

Turning to `COC(=O)N1CCC2(CC1)CN(C(=O)Nc1ccc(OC)cc1)C2`, the AC50 result is “inactive”. On to `CCOC(=O)c1cccc(NC(=O)COc2ccc([N+](=O)[O-])cc2)c1`, for which the half-maximal activity concentration (AC50) is 1.41 µM (active). On the same count and under the same terms, under `O=C(CSc1nc2ccccc2s1)N1c2ccccc2Sc2ccccc21` stands “inactive”; under `Cc1sc(NC(=O)C2C3CCC(O3)C2C(=O)O)c(C(=O)OC(C)C)c1-c1ccc(Cl)cc1` (stereo not given), “inactive”; under `O=C(Nc1ccc(Cl)cc1)OCc1cc(-c2ccccc2Cl)on1`, “inactive”. The same measure, in the same setting: to `Cc1ccc(Nc2ccc(-n3ccnc3)nn2)cc1C` belongs 2.51 µM (active). In the case of `O=C1NC(=S)N/C1=C/c1cccc([N+](=O)[O-])c1O`, the AC50 result is “inactive”. Consider `Cc1ccc(-c2nn(-c3ccccc3)cc2/C=N/NS(=O)(=O)c2ccccc2)cc1`, for which the AC50 entry is “inactive”. Same read-out and setting: to `Cc1ccc(-c2nc3ccccc3s2)cc1NC(=S)NC(=O)c1ccccc1` belongs “inactive”. Regarding `O[C@@H](COc1ccc(Cl)cc1Cl)CN1CCCC1`, the AC50 is 0.316 µM (active). Still for that read-out and setting: under `COC(=O)c1ccc(/C=N\NC(=O)c2ccc(C)cc2Cl)cc1` stands “inactive”. `NCCCCCCNS(=O)(=O)c1cccc2ccccc12`: the AC50 result is “inactive”. On the same count and under the same terms, under `CCOC(=O)C1=C(C)NC2=C(C(=O)C(C(=O)OCC)C(c3ccc(OC)cc3)C2)C1c1ccccn1` (stereo not given) stands “inactive”; under `Cc1noc(C)c1-c1nccc(N2CCOCC2)n1`, “inactive”.

As for `Cc1nc2cnc(Oc3cccc(Cl)c3)nc2n(CCC#N)c1=O`, the AC50 entry is “inactive”. For `CCOC(=O)c1cnc(-c2ccccc2)nc1Oc1cccc(Cl)c1`, the AC50 entry was “inactive”. For `O=C(N1CCOCC1)N1CCN(c2ccccc2)CC1`, the AC50 entry is “inactive”.

As for `COCCn1c(=O)c(-c2cccs2)nc2cnc(N3CCNCC3)nc21`, the AC50 result is “inactive”. In the case of `CCN1C(=O)C=CC1=O`, the AC50 result was “inactive”. `Cc1nonc1NCn1nnc2ccccc21`: the AC50 entry was “inactive”.

For the compound `CCCCn1cnc2c(c(CC#N)nn2-c2ccccc2)c1=N`, the half-maximal activity concentration (AC50) is 0.398 µM (active). On the same count and under the same terms, to `CC(C)(C)[C@@]1(O)CCN2C[C@@H]3c4ccccc4CCc4cccc(c43)[C@@H]2C1` belongs 79.4 nM (active) and 501 nM (active). Same read-out and setting: to `CCOC(=O)c1c(NC(=O)C2C3CCC(O3)C2C(=O)O)sc(C)c1-c1ccc(C)cc1` (stereo not given) belongs “inactive”; to `CCN(CC)c1ncnc2c1sc1nc(C)cc(C)c12`, “inactive”.

Regarding `C[C@@]12CC[C@@H]3c4ccc(O)cc4CC[C@H]3[C@H]1C[C@@H](O)[C@H]2O`, the AC50 result was “inactive”.

Consider `O=C(O)c1cc(=O)[nH]c(SCc2ccccc2)n1`, for which the activity, negative = inhibition is 4.29% [at 11.4 µM] (inactive).

In the case of `O=C(c1ccco1)N1CCC2(CC1)CN(C(c1ccccc1)c1ccccc1)C2`, the concentration at half-maximal activity (AC50) is 1.26 µM (active). Still for that read-out and setting: under `CN(C)c1ccc(NC(=O)c2cccc(N3C(=O)C4C5C=CC(C5)C4C3=O)c2)cc1` (stereo not given) stands “inactive”.

Consider `O=c1c(-c2ccc(F)c(F)c2)nc2cncnc2n1Cc1ccccc1Cl`, for which the AC50 result was “inactive”. Still for that read-out and setting: under `Cc1cc(C)c2c(-n3cccc3)n[nH]c2n1` stands 25.1 µM (active); under `CC(C)Oc1ccc2ccccc2c1C=O`, “inactive”; under `Cc1ccc(C(=O)COC(=O)CNC(=O)Cc2ccccc2)cc1[N+](=O)[O-]`, “inactive”. Consider `O=C(Nc1cccc(F)c1)N1CC[C@@]2(CCCNC2)C1`, for which the AC50 result was “inactive”. Same read-out and setting: under `COc1ccc(-c2cc(C(=O)O)c3c(C)nn(-c4ccccn4)c3n2)cc1` stands “inactive”; under `CN(CCOc1ccc(C[C@H](Nc2ccccc2C(=O)c2ccccc2)C(=O)O)cc1)c1ccccn1`, 0.0316 µM (active); under `COc1ccc(NC(=O)CSc2nnc(C3CC3)n2N)cc1`, “inactive”. For the compound `O=C1CSc2ccc(C(=O)NCCC3=CCCCC3)cc2N1`, the AC50 result was “inactive”. For the compound `NS(=O)(=O)Cc1noc2ccccc12`, the AC50 result is “inactive”.

As for `CNc1csc(C)c(C)c1=O`, the AC50 entry is “inactive”. Take `CCC[C@@H]1C[C@@]1(CCC)C(NC(=O)c1ccccc1)c1cccc(Cl)c1` (stereo not given in full): the AC50 was 3.16 µM (active). The same measure, in the same setting: to `Clc1ccc2c(c1)C(c1cccs1)=NNC(c1cccnc1)=N2` belongs 10 µM (active). On to `COc1ccc(C(=O)/C=C(/C)N(C)C)cc1`, for which the AC50 result is “inactive”. `C/C(C[n+]1ccccc1)=N\N=C(N)N`: the activity, negative = inhibition was 6.81% [at 11.4 µM] (inactive). As to `CO[C@@H]1COC(=O)C/C=C\[C@@H](C)[C@H](OC)COC(=O)[C@H](COCc2ccccc2)NC(=O)C/C=C\[C@H]1C`, the activity, negative = inhibition was -2.59% [at 11.4 µM] (inactive). Regarding `CC(C)(C)c1ccc(OCC(=O)O)c(Cl)c1`, the activity, negative = inhibition was 12.8% [at 11.4 µM] (inactive).

Regarding `CCNC(=S)NNC(=O)c1cc(C)on1`, the AC50 entry is “inactive”. As to `CC[N+](CC)(CC)CCOc1ccc(/C=C\c2ccccc2)cc1`, the AC50 was 7.94 µM (active). As to `COc1ccc(C(=O)N2CCC[C@@]3(CCN(C(=O)Nc4ccccc4)C3)C2)cc1`, the AC50 entry is “inactive”. In the case of `O=c1cc(CO)oc(CN2CCCC2)c1O`, the AC50 entry was “inactive”.

As for `C=CCn1c(SCC(=O)Nc2ncc(Cc3ccc(Br)cc3)s2)nnc1-c1ccncc1`, the AC50 entry was “inactive”. For the compound `COc1ccc(/C=N/NC(=O)c2sccc2OCc2ccc(F)cc2)cc1OC`, the AC50 result is “inactive”. On the same count and under the same terms, under `CCCC(=O)NC(Nc1ccccc1F)C(Cl)(Cl)Cl` (stereo not given) stands “inactive”; under `COc1cccc(Cn2c(NCc3cccnc3)nc3c2c(=O)n(C)c(=O)n3C)c1`, “inactive”; under `COc1ccc(C(=O)N2CCC[C@@]3(CCN(c4cccc(-c5ccccc5)c4)C3)C2)cc1`, “inactive”. Still for that read-out and setting: under `CC(=O)[C@H]1CC[C@@H]2[C@H]3CC=C4C[C@@H](O)CC[C@]4(C)[C@H]3CC[C@]12C` stands “inactive”; under `O=C(NCCN1CCN(C(=O)c2cc3ccccc3oc2=O)CC1)c1cc2ccccc2oc1=O`, “inactive”. On the same count and under the same terms, under `COc1cccc(C2C3=C(CC(C)(C)CC3=O)OC(N)=C2[N+](=O)[O-])c1` (stereo not given) stands “inactive”. In the case of `C=C[C@@]1(C)CC(=O)[C@@]2(O)[C@@]3(C)[C@@H](O)CCC(C)(C)[C@@H]3[C@H](O)[C@H](OC(C)=O)[C@@]2(C)O1`, the AC50 result is “inactive”.

Take `CC(C)=NO[C@@H](C)c1cn([C@H](CO)Cc2ccccc2)nn1`: the activity, negative = inhibition is 6.42% [at 11.4 µM] (inactive) and -9.14% [at 11.4 µM] (inactive). As to `O=C(NC(=S)Nc1ccc(C(=O)N2CCOCC2)cc1)c1ccc([N+](=O)[O-])cc1`, the AC50 result was “inactive”. Take `O=C(O)CCC(=O)N1CCOc2ccc(Cl)cc21`: the AC50 entry is “inactive”. As to `Cc1ccc(/C=N/NC(=O)CSc2nc3nc(C)cc(C)n3n2)cc1`, the AC50 entry is “inactive”.
